Screening results (PubChem)
Rows were chosen to be rich in hits. Some 1% of all compounds tested hit in one or more screens of this group.
RN4220 kill = growth inhibition of S. aureus RN4220, primary screen, OD600 | 16 h | inhibition, % (concentration not given with the values) | hit rate 0.33% among 330,000 | AID 1259311, 2017; in the data active means inhibition above about 85%;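 further: plate controls were untreated cells for no effect and reference antibiotic for full effect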
PriA SSB inh = inhibitors of Klebsiella pneumoniae PriA binding to SSB C-terminal tail, primary screen, biochemical, AlphaScreen; PriA–SSB C-terminal tail interaction (Klebsiella pneumoniae); AlphaScreen SSBct-PriA binding, biotinylated peptide; inhibition, % at 33 µM; hit rate 0.6% among 430,000; AID 1272365, 2023; in the data active means inhibition mostly above about 37%, no sharp cut-off; inactive means mostly below about 20%;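 further: plate controls were negative control peptide for no effect and reference peptide for full effect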
Sa ugtP lethal = growth inhibition of ugtP-null S. aureus, primary screen, RN4220 ugtP deletion, OD600; 16 h; growth inhibition, % (test concentration not listed); hit rate 0.54% among 330,000; AID 1259309, 2017; in the data active means growth inhibition above about 68%;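 further: plate controls were untreated wells for no effect and antibiotic for full effect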
Active calls of the source: *; . = no result given; ! = not confirmed by another sample.

SMILES	RN4220 kill	PriA SSB inh	Sa ugtP lethal
O=C(CCn1ccc(=O)[nH]c1=O)N1CCC2(CCc3ccccc3O2)CC1	.	-14	.
COC(=O)Cn1c(=NC(=O)c2cc(Cl)sc2Cl)sc2cc(S(N)(=O)=O)ccc21	.	-8	.
O=C(COC(=O)c1ccc([N+](=O)[O-])s1)NCc1ccccc1	10	-6	7
CCOC(=O)c1c2c(n(C)c1C)C(=O)C(=O)c1ccc(Br)cc1-2	95*	-5	95*
CCc1ccc(-c2cnc(NC(=O)c3sc4ccccc4c3Cl)s2)cc1	.	2	.
COc1ccc(C(N)=NOC(=O)CCc2ccccc2)cc1	.	-46	.
COc1cc(/C=N\NC(=O)COc2ccc(Cl)cc2Cl)ccc1O	.	6	.
COc1cccc(-c2csc(-n3nc(C)cc3NC(=O)c3c(F)cccc3F)n2)c1	.	4	.
COc1ccc(Nc2nc3ccc(OC)cc3s2)cc1	19	38*!	7
O=C(c1cc(-c2ccc(Cl)cc2)n(-c2ccc(Cl)cc2)n1)N1CCOCC1	-11	-8	44
O=C(NN=C(c1ccccc1)c1ccccn1)c1ccccc1	.	-5	.
CCOC(=O)c1cnn(-c2nc(SC)nc3sc4c(c23)CCCC4)c1N	100*	-19	100*
COc1c(N2CC3CCCNC3C2)c(F)cc2c(=O)c(C(=O)O)cn(C3CC3)c12 (stereo not drawn)	101*	.	100*
Oc1c(Cl)cc(Cl)cc1/C=C/c1ccc2cccc(O)c2n1	91*	-18	86
CCCn1c2c(c(=N)c3c1CCC3)CCCC2	3	-6	3
CCCN1CCCc2cc(CCNC(=O)c3ccccc3Cl)ccc21	.	53*	.
C(=C\c1ccccc1)/CSc1nnc(-c2ccccn2)n1Cc1ccco1	.	68*	.
O=c1[nH]c(=S)c2c(n1Cc1ccc3c(c1)OCO3)CCC2	.	-5	.
C=CCN(c1ccccc1)S(=O)(=O)c1cccc(C(=O)Nc2ccncc2)c1	2	3	-1
C=CCn1c(NS(=O)(=O)c2ccccc2)c(S(=O)(=O)c2ccc(C)cc2)c2nc3ccccc3nc21	10	18	-4
COc1cc(Cl)ccc1NCCC(=O)c1cccs1	.	46	.
COc1ccc(OC)c(Nc2nc(CC(=O)NCc3ccc(F)cc3)cs2)c1	.	18*	.
CC1C(=O)N2CCCc3cc(NC(=O)C(=O)NCC4CCN(C(=O)Oc5ccccc5)CC4)cc1c32 (stereo not drawn)	.	3	.
CCc1cccc(C)c1N(C(=O)Cn1c(COC)nc2ccccc21)C(C)COC (stereo not drawn)	7	46*	2
O=C(NCC(Cc1cccc(F)c1)n1cccc1)c1ccno1 (stereo not drawn)	.	5	.
SMILES	RN4220 kill	PriA SSB inh	Sa ugtP lethal
COc1ccc(C(=O)Oc2c(CN3CCOCC3)cc(Cl)c3cccnc23)cc1	-7	-9	-6
Cc1ccccc1S(=O)(=O)N=C(Nc1c(C)n(C)n(-c2ccccc2)c1=O)c1ccccc1	.	-8	.
O=C(Cc1cc(=O)[nH]c(SCc2ccc(F)cc2)n1)Nc1nc2ccccc2s1	.	-5	.
O=S(=O)(NCCNc1ccc(Nc2ccccn2)nn1)c1ccc(C(F)(F)F)cc1	.	22	.
CCCCOC(=O)C[N+](C)(C)CCOC1CC2CCC1(C)C2(C)C (stereo not drawn)	-6	-13	89*
COC(=O)N1CCc2ccc(NC(=O)Cc3ccc(S(=O)(=O)C(C)C)cc3)cc2C1	.	-4	.
COc1ccc(-c2cc(-c3ccccc3)[n+](C)c(-c3ccccc3)c2)cc1	-1	-13	-1
COc1ccccc1NC(=O)CSc1nnc(-c2ccncc2)n1Cc1ccco1	.	56*	.
CC(C)Cn1c(=O)c(C(=O)Nc2cnccn2)c(O)c2ccccc21	5	-10	-1
CCN(CC)CCC(c1cc(OC)c(OC)c(OC)c1)c1c(OC)cc(OC)c2c(C)cc(=O)oc12 (stereo not drawn)	2	-3	-2
CC(C)N1CCC(CNC(=O)c2ccco2)CC1	.	12	.
O=C(C(C=Nc1cc2c(oc1=O)CCCC2=O)=C(O)c1ccccc1)c1ccccc1	.	-17	.
COc1ccc(S(=O)(=O)C2CN(C(=O)c3ccc(S(=O)(=O)N(C)C)cc3)C2)cc1	.	-12	.
CCOC(=O)C(NC(=O)Nc1ncccn1)(Oc1ccccc1)C(F)(F)F (stereo not drawn)	19	-7	-2
CCc1cc(=O)n(CCNC(=O)c2cc(-c3ccc4c(c3)OCO4)n[nH]2)cn1	.	4	.
CC(=O)c1ccccc1OC(=O)c1c(F)cccc1F	2	-13	-12
Cc1cccc(C=Nc2sc3c(c2C(=O)OC(C)(C)C)CCN(C)C3)c1O	3	45*	6
O=C(NC(=S)Nc1ccc(Oc2ccc(Cl)cc2)cc1)c1ccccc1	-15	1	86*
COC(CNC(=O)Nc1ccccc1C(F)(F)F)c1ccsc1 (stereo not drawn)	.	-9	.
Cc1ccc(C(C#N)c2ccc3c(C(F)(F)F)cc(C(F)(F)F)nc3n2)cc1 (stereo not drawn)	0	30	3
O=C1OC(c2ccccc2)(c2ccc3cc(O)ccc3c2)c2ccccc21 (stereo not drawn)	-18	2	93*
O=C(c1ccccc1Cl)N1CCN(c2ccc(-c3ccccn3)nn2)CC1	.	147*	.
CC(=O)c1c(C)[nH]c(C(=O)Nc2nc(-c3ccc(Cl)cc3)cs2)c1C	71	-1	90*
CC(=O)O[C@]1(C)C(=O)OC/C2=C\CN(C)CCC(OC(=O)[C@@](O)(C(C)O)C[C@H]1C)C2=O (stereo partly drawn)	.	-9	.
COc1ccc(CSc2cccc3cccnc23)cc1[N+](=O)[O-]	41	45*	17
CC1CCC(C(C)C)C(OC(=O)C[n+]2cc(-c3ccc(Cl)cc3)n3c2CCC3)C1 (stereo not drawn)	101*	-2	101*
